# Screens (PubChem BioAssay)
# PAFAH1B2 FP inh – PAFAH1B2 (human) inhibition; P68402; recombinant PAFAH1B2, FP-rhodamine activity probe, fluorescence polarization; inhibition, % at 3.39 µM; 340,000 tested, 1.2% active;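 active means inhibition above the mean of all tested compounds plus 3 SD, cut at about 24% in these data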;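 further: 0% = enzyme with DMSO and 100% = wells lacking PAFAH1B2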
# Target sequence (P68402 whole entry, looked up): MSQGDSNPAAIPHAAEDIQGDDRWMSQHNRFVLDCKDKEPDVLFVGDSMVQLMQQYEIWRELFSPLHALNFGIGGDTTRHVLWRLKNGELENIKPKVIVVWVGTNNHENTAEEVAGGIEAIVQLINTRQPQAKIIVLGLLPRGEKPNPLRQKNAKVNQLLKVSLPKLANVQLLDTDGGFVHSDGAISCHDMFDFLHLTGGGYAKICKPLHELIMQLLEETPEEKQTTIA
# pPAFAH inh – pPAFAH (human) enzyme inhibition. Q13093. recombinant pPAFAH, FP-rhodamine probe fluorescence polarization. inhibition, % at 3.39 µM. 330,000 tested, 1.5% active;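 active means inhibition above the mean inhibition across the screen plus 3 SD, cut at about 25% in these data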;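 further: inhibitors block binding of the rhodamine activity-based probe so polarization drops; 0% = enzyme with DMSO and 100% = wells lacking pPAFAH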
# PME-1 primary – PME-1 (human) inhibition. recombinant PME-1, FP-Rh probe fluorescence polarization. inhibition, % at 5.9 µM. 320,000 tested, 0.53% active;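 active means inhibition above the campaign mean of all compounds plus 3 SD, cut at about 26% in these data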;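 further: competitive labeling of PME-1 active site by serine hydrolase directed probe; 0% = PME-1 with DMSO and 100% = wells lacking PME-1 enzyme; inhibitors block probe labeling so polarization falls and inhibition rises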
# PAFAH1B3 inh – inhibitors of human PAFAH1B3; recombinant PAFAH1B3, FP-rhodamine probe, fluorescence polarization; Q15102; inhibition, % at 3.39 µM; AID 492972; 340,000 tested, 0.28% active;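 active means inhibition above the screen-wide average of all tested compounds plus 3 SD, cut at about 25% in these data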;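 further: 0% = enzyme with DMSO only and 100% = wells lacking PAFAH1B3 protein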
# Target sequence (Q15102 whole entry, looked up): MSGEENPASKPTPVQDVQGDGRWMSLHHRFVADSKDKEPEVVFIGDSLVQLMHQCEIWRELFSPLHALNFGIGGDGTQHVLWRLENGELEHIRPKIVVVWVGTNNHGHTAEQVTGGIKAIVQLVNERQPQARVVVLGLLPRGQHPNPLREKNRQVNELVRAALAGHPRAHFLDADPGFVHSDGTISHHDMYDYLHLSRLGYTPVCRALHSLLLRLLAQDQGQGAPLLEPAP
# PAFAH2 FP inh – inhibitors of human PAFAH2. Q99487. recombinant PAFAH2, FP-rhodamine activity probe, fluorescence polarization. inhibition, % at 3.39 µM. 340,000 tested, 0.99% active. AID 492956;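 active means inhibition above the mean over all tested compounds plus 3 SD, cut at about 30% in these data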;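 further: inhibitors block probe labeling of enzyme so polarization drops; 0% = enzyme with DMSO and 100% = wells lacking PAFAH2 protein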
# Fam108B counter – blocks mouse Fam108B hydrolase in RBBP9 counter-screen. 300,000 tested, 0.33% active. inhibition, % at 9.51 µM. recombinant Fam108B, FP-Rh probe fluorescence polarization;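 active means inhibition above the screen mean inhibition plus 3 SD, computed separately per campaign, cut at about 18% in these data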;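 further: inhibitors lower polarization as less probe binds the enzyme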
# * hit, by the source's call; x = no result given. Shown are actives, neighbours in structure and some others; about 2.8% of the full set was active somewhere.
SMILES,PAFAH1B2 FP inh,pPAFAH inh,PME-1 primary,PAFAH1B3 inh,PAFAH2 FP inh,Fam108B counter
C=CCNC(=O)CSc1ccc(Cl)cc1,29*,3,3,0,-7,0
c1ccc(OCc2nn3c(Cn4nnc5ccccc54)nnc3s2)cc1,24*,13,-3,-4,0,0
c1ccc(C2[C@H]3CN(CC4CCCCC4)[C@H](c4ccccc4)C34CC2(c2ccccc2)C4)cc1 (some centres undefined),0,-1,-7,5,-7,-2
C/C(=C\c1ccc2c(c1)OCO2)C1Nc2cccc3cccc(c23)N1,10,6,37*,21,-9,x
Cc1ccc(C)c(NC(=O)CCN2CCN(CCO)CC2)c1,-6,7,-2,4,-3,-3
O=S(=O)(c1ccc(Cl)cc1)N1CCCC(C(F)(F)F)C1 (centres undefined),30*,6,-2,5,7,-3
CC(c1ccccc1)C(NC(=O)OCC1c2ccccc2-c2ccccc21)C(=O)O (centres undefined),29*,8,-6,-12,10,-3
COc1ccc(NS(=O)(=O)c2cccc(C(=O)NCC3(N(C)C)CCCCC3)c2)cc1,-5,30*,-4,6,-5,0
O=c1[nH]c(C2CCCN(S(=O)(=O)c3cccc(Cl)c3)C2)nc2c1nnn2Cc1ccc2c(c1)OCCO2 (centres undefined),3,8,10,13,5,-12
CC1(S(=O)(=O)O)CC(=O)c2ccccc2C1=O (centres undefined),3,-2,8,14,5,8
C=CCOC(=O)C(=O)/C=C/c1ccc2c(c1)Cc1ccccc1-2,0,27*,-18,0,-5,-14
O=S(=O)(Nc1ccc(S(=O)(=O)N2CCCCCC2)cc1)c1cccs1,13,3,0,0,14,4
COc1c(O)c(O)c2oc(-c3ccccc3)cc(=O)c2c1OC,4,19,7,11,0,0
COc1ccc(NS(=O)(=O)c2cccc(-c3nnc(-c4ccccc4)o3)c2)cc1,-1,30*,-8,8,11,-3
CC(=O)Nc1ccc(NC(=O)C2CCN(C(=O)NC3CCCCC3)CC2)cc1,-2,5,-3,-5,2,1
O=C(O)c1cccc2c1-c1ccc(Cl)cc1C2=O,5,x,x,3,2,x
COc1cc(NC(=O)c2cccs2)c(C(=O)OCC(=O)NCc2ccco2)cc1OC,2,4,-4,-2,11,-1
N#C/C(=C(/O)COC(=O)Cc1c[nH]c2ccccc12)c1nc2ccccc2[nH]1,4,25*,8,4,9,11
CCN(CC)S(=O)(=O)c1ccc(O)c(C(=O)OCC(=O)NC2CCCC2)c1,6,7,3,7,19,-5
CN1C(=O)C(C)(C)c2cc(S(=O)(=O)N3CCC(C(=O)Nc4ccc(Cl)cc4)CC3)ccc21,0,-8,2,-3,-6,-1
N/C(=N\OC(=O)CCCOc1ccccc1)c1ccccc1,29*,2,-1,-1,-3,-1
COC/C=C/C1=CC2=CC(=O)C(C)(O)C(=O)C2=CO1 (centres undefined),x,48*,-3,x,x,6
Cc1ccc(C)c(NC(=O)COC(=O)Cc2ccsc2)c1,7,25*,3,-9,5,0
O=C(O)c1ccccc1Nc1ccccc1C(=O)O,-1,3,4,-3,-1,-2
CC(=O)N/C(=C\c1ccc(F)cc1)C(=O)OCc1ccccc1,2,4,8,5,3,4
SMILES,PAFAH1B2 FP inh,pPAFAH inh,PME-1 primary,PAFAH1B3 inh,PAFAH2 FP inh,Fam108B counter
Cc1ccc(-n2cccc2/C=C2\C(=N)N3N=C(c4ccco4)SC3=NC2=O)cc1,32*,15,11,7,16,2
Cc1ccc(NC(=O)CNc2cccc(S(=O)(=O)N3CCCCC3)c2)cc1F,-2,31*,-2,2,-5,-2
O=C([C@H](Cc1ccccc1)NS(=O)(=O)c1ccc(Cl)cc1)N1CC[C@@]2(O)CCCC[C@H]2C1,30*,5,-2,4,26,-1
COc1ccc(NS(=O)(=O)c2cccc(NC(=O)CCS(=O)(=O)c3ccccc3)c2)cc1,3,34*,5,0,8,1
O=C(NCCc1ccc(Cl)cc1)c1cc2ccccn2n1,30*,0,1,6,1,-1
CC(C)(C)c1ccc(OCCCC(=O)NNC(=O)c2ccccc2O)cc1,27*,28*,-3,9,0,4
CC(C)n1c(N2CCN(C(=O)c3cccs3)CC2)nc2ccccc21,4,-2,-1,3,-4,-3
O=C(CCC1CCCN(C(=O)c2ccc3c(c2)OCO3)C1)N1CCN(c2ccccn2)CC1 (centres undefined),3,27*,9,5,-3,-1
O=C(Nc1ccc2c(c1)OCO2)C1CC(=O)N(c2ccccc2)C1 (centres undefined),4,-1,6,6,6,2
O=c1c2c3c(sc2[nH]c(=S)n1Cc1ccco1)CCC3,3,25*,1,3,19,2
O=C(C[C@@H]1C/C=C\C[C@@H](Cc2ccc(F)cc2)C(=O)OC[C@@H]2CCCN2C1=O)NCCO,47*,0,x,4,3,x
CCOc1ccc(N=Nc2ccc(O)c3ncccc23)cc1,3,x,x,9,-5,x
COc1ccccc1OCC(=O)Nc1sc2c(c1C(N)=O)CCC2,-2,10,x,2,5,x
CCN(c1ccccc1)S(=O)(=O)c1ccc(OC)c(NC(=O)CNCCc2ccccc2)c1,3,13,28*,-1,-4,-3
Cc1ccc(CNC(=O)CCOc2ccc(C(C)(C)C)cc2)cc1,30*,9,5,0,-3,-1
Cc1ccc(S(=O)(=O)N(C)C)cc1NC(=O)CCNC(=O)c1ccccc1Cl,3,-1,1,1,4,5
Oc1[nH]c2ccccc2c1C=Nc1ccccc1,6,10,7,2,-4,6
CCN(CC)S(=O)(=O)c1cccc(C(=O)N/N=C/c2ccc(O)c(O)c2O)c1,14,30*,11,17,8,11
CCCCCCCCOC(=O)c1ccc(N)cc1,8,32*,6,5,55*,0
CCOC(=O)c1ccc(NC(=S)NNC(=O)c2cc(-c3cccnc3)nc3ccccc23)cc1,10,30*,8,16,1,5
COc1cccc(NC(=O)CN(C)C(=O)c2cc(-c3ccco3)nc3ccccc23)c1,-3,9,2,8,8,-2
COc1ccc(C)cc1NC(=O)COC(=O)CCC(=O)c1cccs1,6,12,6,5,2,x
CCCCNc1c(-c2cccc(-c3ccc(OC)cc3)c2)nc2ccc(C)cn12,3,25*,7,2,-8,3
